High-throughput results as filed in PubChem.
Most compounds without a hit are left out; they make up all but 10% or so of the library.
HEK293 tox – kills HEK 293 cells; 94,000 tested, 6.6% active; Potency, µM (titrated, usually from 115 µM), most hits filed as inhibitors; HEK 293 viability, ATP luminescence (CellTiter-Glo), 48-72 h; AID 1345083; further: nearly all actives have a fitted effect of over 60% in size
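Pintool-delivered compounds were incubated with HEK 293 cells (250 cells/well) at 37 degree Celsius for 48 or 72 hr. ATP-dependent luminescence (CellTiter-Glo) then reported remaining viable cells.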
GPT2 inhibitor – blocks human glutamate pyruvate transaminase 2; Q8TD30; Recombinant GPT2, coupled pyruvate oxidase/HRP Amplex Red fluorescence; Potency, µM (titrated, usually from 57.7 µM), most hits filed as inhibitors; 100,000 tested, 0.25% active; AID 1671188; further: nearly all actives have a fitted effect of over 60% in size
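Fluorescence of coupled pyruvate oxidase/HRP/Amplex Red system (50uM Amplex, 30 min, dark) reports pyruvate formed by GPT2. Enzyme reaction: 10ng/uL GPT2, 2mM L-alanine, 250uM a-KG, 30 min room temperature, pH 7.5; 50uM AOA control.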
FLuc inh – inhibitors of firefly (Photinus pyralis) luciferase. purified P. pyralis luciferase, luminescence, biochemical. Potency, µM (doses to about 115 µM), usual class: inhibitors. 76,000 tested, 2.5% active. P08659. AID 1347043; further: nearly all actives have a fitted effect of over 65% in size
Target sequence (P08659 whole entry, looked up): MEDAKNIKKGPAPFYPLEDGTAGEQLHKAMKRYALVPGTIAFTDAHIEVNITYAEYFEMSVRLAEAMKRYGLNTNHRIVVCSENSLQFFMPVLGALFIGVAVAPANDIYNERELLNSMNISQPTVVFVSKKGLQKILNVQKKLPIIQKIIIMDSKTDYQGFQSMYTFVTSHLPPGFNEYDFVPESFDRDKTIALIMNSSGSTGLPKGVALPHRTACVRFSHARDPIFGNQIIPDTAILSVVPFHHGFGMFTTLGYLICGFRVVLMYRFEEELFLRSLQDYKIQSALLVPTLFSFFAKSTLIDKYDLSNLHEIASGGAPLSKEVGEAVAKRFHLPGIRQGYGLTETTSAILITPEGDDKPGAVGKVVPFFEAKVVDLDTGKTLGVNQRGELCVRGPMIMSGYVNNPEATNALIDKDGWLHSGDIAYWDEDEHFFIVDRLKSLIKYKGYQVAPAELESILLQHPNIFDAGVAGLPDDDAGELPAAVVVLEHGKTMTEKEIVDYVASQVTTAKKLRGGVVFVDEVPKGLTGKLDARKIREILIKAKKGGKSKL
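Cell-free enzyme assay, 10nM P. pyralis luciferase, luciferin and ATP each at 10uM. Inhibition profiled over a 6-point titration, read as luminescence.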
3T3 cytotox – kills NIH 3T3 cells. NIH 3T3 viability, CellTiter-Glo ATP luminescence, 48-72 h. Potency, µM (doses to about 96.7 µM), hits mostly inhibitors. 94,000 tested, 4.3% active. AID 1345082; further: nearly all actives have a fitted effect of over 55% in size
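Cytotoxicity is measured as loss of cellular ATP: NIH 3T3 cells (400/well) are exposed to compound for 48 or 72 hr at 37 °C, then CellTiter-Glo luminescence is imaged after 10 min at room temperature.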
hNpr1 antagonist – antagonists of human natriuretic peptide receptor Npr1; P16066; HEK293 hNpr1 GloSensor cGMP, ANP-stimulated luminescence; Potency, µM (series often up to 46.3 µM), most hits filed as inhibitors; 76,000 tested, 1.6% active; AID 1347048; calls by dose curve; further: nearly all actives have a fitted effect of over 60% in size
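HEK293 cells stably expressing human Npr1 and cGMP GloSensor pGS-40F, loaded 2 h with 2% GloSensor reagent, given compound 30 min at room temperature. Luminescence read before and 20 min after 0.1 nM hNppA.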
A number is an active result; n = inactive; u = inconclusive; x = not tested or not shown; ! = not confirmed by another sample; [ ] = another dose, or the depositor's remark. Unless noted, the call rests on the fitted dose curve; in most records, active means well fitted curve in the direction sought with a large enough effect; inconclusive means small, poorly fitted or top-dose-only effect, or another doubt; inactive means no such curve, though single readings can be large; an effect the other way counts as inactive or inconclusive.

SMILES | HEK293 tox | GPT2 inhibitor | FLuc inh | 3T3 cytotox | hNpr1 antagonist
O=C(c1ccc(C(F)(F)F)cc1)N1CCC2(CC1)CCN(Cc1cccs1)c1ccccc1O2 | 25µM | n | n | 13µM | n
CNC(=O)c1cccc(-c2cnc3[nH]cc(CC(=O)N4CCCC4)c3c2)c1 | u | n | n | u | n
O=C(NC1CCC1)c1ccc2c(c1)C1(CCN(CC3CC3)C1)CN2Cc1ccccc1 (centres undefined) | 56µM | n | n | u | n
CC1=C(C(=O)N(C)C)C(c2ccc(Cl)cc2)N2C(CC(=O)N3CCOCC3)=CSC2=N1 (centres undefined) | n | n | n | n | n
c1ccc(COc2ccc(CN3CCN(C4CCNC4)CC3)cc2)cc1 (centres undefined) | u | u | u | 45µM | n
c1nc(NC2CCCCCC2)c2cc(CNC[C@H]3CCCO3)sc2n1 | x | n | x | x | x
Cc1onc(C(=O)N2CCC(C)(c3noc(-c4ccncc4)n3)CC2)c1Cn1cc(Cl)cn1 | u | n | n | n | n
COCC1CN(C2CCC2)CC12CCN(Cc1cccc(OC)c1OC)CC2 (centres undefined) | 45µM | n | n | u | n
COc1ccc(F)cc1-c1cccc(C(=O)NCCNC(=O)Nc2ccc(Cl)cc2)c1 | u | n | x | 32µM | x
CC(C)c1ccc(S(=O)(=O)N2CCCC2Cc2noc(Cc3ccccc3)n2)cc1 (centres undefined) | 25.1µM | n | x | u | x
Cc1nn(Cc2ccccc2)c(C)c1[C@@H]1C=C[C@@H](NC(=O)c2ccc(F)c(Cl)c2)C1 | 28µM | n | n | u | u
Cc1ccc(Nc2ccnc(N3CCCC(C(=O)N4CCOCC4)C3)n2)cc1 (centres undefined) | u | n | x | u | x
CC(C)c1ccc(CC(=O)N2CCCc3ncc(C(=O)N(C)Cc4ccccc4)cc32)cc1 | u | n | n | u | n
Cc1nn(-c2ccc(F)cc2)c(Oc2cccc(F)c2)c1CCC(=O)N1CCSCC1 | 35µM | n | n | u | n
Cc1ccccc1NC(=O)Cn1c(C)cc2nc3n(c(=O)c21)CCCCC3 | n | n | n | n | n
O=C(Nc1cccc(F)c1)N1C[C@@H]2C[C@H](C1)c1c(-c3ccc4ccccc4c3)ccc(=O)n1C2 | u | n | n | u | n
CCNC(=O)N1CCC(OCCOc2cccnc2)CC1 | n | n | x | n | x
COc1cccc(-c2cc3c(=O)n(CCNC(=O)COc4cccc(C)c4)ccn3n2)c1 | u | n | 22µM | u | u
CCOCC1(C)COc2ccc(C(=O)Nc3ccc(F)c(Cl)c3)cc2N1 (centres undefined) | 40µM | n | u | 32µM | u
O=C(NCc1ccc(Cl)cc1)c1ccc2nnc(-c3ccc(F)cc3)n2c1 | u | n | x | u | x
O=C(Nc1ccccc1)N1Cc2[nH]cnc2C[C@H]1c1nc(-c2ccccc2)no1 | n | n | 40µM | u | n
Cc1cc(C(=O)N2CC(Cn3c(C)cnc3-c3ccncc3)C2)nn1C | n | n | x | n | x
COC1CCN(c2cccc(-c3cc(NC(C)=O)nc(-n4nc(C)cc4C)n3)n2)CC1 | x | n | x | x | x
CO[C@@](C(=O)N1CCOC[C@H]1c1ncc(-c2ccccc2)[nH]1)(c1ccccc1)C(F)(F)F | u | n | n | 45µM | n
CCc1[nH]c2ccc(CNC(=O)[C@H]3[C@@H]4C=C[C@@]5(CN(C)C(=O)[C@@H]35)O4)cc2c1C | n | n | n | n | n
SMILES | HEK293 tox | GPT2 inhibitor | FLuc inh | 3T3 cytotox | hNpr1 antagonist
c1ccc2c(c1)COC1(CCN(CC3CC3)C1)CN2CC1CC1 (centres undefined) | n | n | x | u | x
COc1cccc(-c2ccc(C(=O)N3CCC(NC(=O)c4ccc(C)cc4)CC3)cc2)c1 | u | n | x | n | x
Cc1ccc(OCc2nc(C3CCN(S(=O)(=O)Cc4ccccc4F)C3)no2)cc1 (centres undefined) | 25µM | n | n | u | u
CNC(=O)CCn1ncc2cc(OCc3ccccc3-c3cnn(C)c3)ccc21 | u | n | n | u | n
COc1cc2c(c(OC)c1CC=C(C)C)C[C@H](c1ccc(O)c(CC=C(C)C)c1O)CO2 | x | n | x | x | x
Cc1ccccc1C(=O)N1CCC(N2C(=O)c3c(c(C)nn3-c3ccccc3)C2C(C)C)CC1 (centres undefined) | 40µM | x | x | u | x
Cc1c(Cl)cccc1NC(=O)c1cnc(-c2ccccc2)nc1-c1ccncc1 | u | n | n | 35µM | u
Cc1cccc(C)c1N1C(C(=O)OC(C)(C)C)=C(O)c2ccccc2S1(=O)=O | u | x | x | 20µM | x
COc1ccccc1-c1ccc(CN2CCC(NC(=O)Nc3ccccc3F)C2)cc1 (centres undefined) | 28µM | x | x | 16µM | x
COc1ccc(F)cc1-c1cccc(C(=O)NCCN[S+](C)(=O)[O-])c1 | n | n | x | n | x
C[C@@H]1C(=O)O[C@H]2[C@H]1CC[C@@]1(C)Cc3sc(NC(=O)CCC(=O)O)nc3[C@@H](C)[C@H]21 | n | n | u | n | n
COc1ccc(-c2cc(-c3cnn(C)c3)cn3cncc23)cc1 | u | u | n | 35µM | n
COc1ccccc1-c1ccc(CN2CCCCC2C(=O)N2CCC(c3ccccc3)CC2)cc1 (centres undefined) | 25µM! | x | x | 40µM | x
Cn1ncc2c(C(=O)Nc3cccc(Cl)c3)cc(C(C)(C)C)nc21 | 63µM | n | x | u | x
CC(C)C(=O)N1CCN(c2nc3c(s2)CC(C(=O)NCCc2cccs2)CC3)CC1 (centres undefined) | 79.4µM | n | n | n | n
O=C(Cc1c[nH]c2ncc(-c3ccc(Cl)cc3)cc12)NCc1cccnc1 | 89µM | n | u | u | n
O=C(C[C@@H]1CCNC[C@@H]1Cc1cc(CSc2ccccc2)on1)Nc1ccccc1 | 44.7µM | n | n | 70.8µM | n
COCC1CN(C2CCC2)CC12CCN(C(=O)c1ccc(OC)cc1)CC2 (centres undefined) | u | n | n | n | n
CCCNC(=O)c1coc(COc2ccc3c(c2)C(c2cccc(C)c2)N(C(=O)C2CC2)CC3)n1 (centres undefined) | 13µM | n | n | u | u
O=C(Cc1c[nH]c2ccccc12)NC1CCCc2c1[nH]c1ccc(F)cc21 (centres undefined) | 35.5µM | n | n | 31.6µM | n
O=S(=O)(c1ccsc1-c1nc(-c2cccnn2)no1)N1CCCC1 | n | u | n | n | n
COc1ccc(N2C(=O)CSC23CCN(C(=O)NCc2ccccc2)CC3)cc1 | u | n | n | n | n
O=C(NCc1cccc(-c2ccccc2)c1)C1CC(=O)N(C2CC2)C1 (centres undefined) | n | n | n | n | n
NC(=O)[C@H](CC1CCCCC1)NC(=O)[C@@H]1CN(S(=O)(=O)c2ccccc2)CCN1C(=O)c1cccs1 | n | n | n | 25µM | n
CC1=C(C(=O)OC(C)C)C(c2ccc([N+](=O)[O-])cc2)N2C(CC(=O)N3CCCC3)=CSC2=N1 (centres undefined) | u | n | n | n | u
Cc1ccc(-c2cnc([C@@H]3COCCN3C(C)C)[nH]2)cc1 | 112µM | n | n | u | n
